Calls of active or inactive are those of the source.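 Rule for the calls: active = D2 binding constant Ki of 1000 nM or lower when displacing the radioligand; inactive = the rest.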
target: D(2) dopamine receptor (Homo sapiens) (UniProt P14416); assay: HTS Assay for Allosteric Antagonists of the Human D2 Dopamine Receptor: SAR in D2 Binding Assay; conditions: D2 radioligand binding, methylspiperone displacement
From the text: Dopamine receptors (DARs) are involved in the etiology and/or therapy of a number of neuropsychiatric and endocrine disorders. For instance, all receptor-based antiparkinsonian drugs work via stimulating the D2 DAR subtype whereas all FDA-approved antipsychotic agents are antagonists of this receptor. […] There are three different types of allosteric modulators that we are seeking, two of which will stimulate or augment receptor signaling, allosteric agonists and potentiators, while the third, allosteric antagonists, will attenuate receptor signaling. The present primary screening assay measures compound antagonism after an EC80 addition of dopamine by tracking calcium flux in a […], inducible Hek293 Trex D2 cell line. This assay measures activity of the leads in the D2 radioligand binding assay. NIH Chemical Genomics Center [NCGC] NIH Molecular Libraries Probe Centers Network [MLPCN] MLPCN Grant: NS0676421 Assay Submitter (PI): David Sibley
Radioligand displacement assay will be done to determine if the lead compounds are allosteric or orthosteric in nature, for interaction with the D2 receptor. Compounds will be evaluated for their ability to displace binding of methylspiperone.

Chain of D(2) dopamine receptor (Homo sapiens) (P14416 whole entry, looked up): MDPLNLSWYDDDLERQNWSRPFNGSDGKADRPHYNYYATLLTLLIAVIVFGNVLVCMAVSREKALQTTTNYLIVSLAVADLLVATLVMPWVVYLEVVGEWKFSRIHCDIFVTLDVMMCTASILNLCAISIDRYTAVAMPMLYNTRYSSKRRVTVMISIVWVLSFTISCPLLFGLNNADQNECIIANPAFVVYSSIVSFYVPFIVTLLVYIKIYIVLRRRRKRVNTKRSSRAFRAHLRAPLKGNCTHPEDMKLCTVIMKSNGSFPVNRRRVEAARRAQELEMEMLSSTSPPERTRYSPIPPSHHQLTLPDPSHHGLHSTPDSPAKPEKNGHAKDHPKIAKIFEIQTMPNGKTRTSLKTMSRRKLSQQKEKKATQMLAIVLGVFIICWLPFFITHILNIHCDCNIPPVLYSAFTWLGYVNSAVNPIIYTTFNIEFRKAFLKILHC

| Compound | Ki |
| --- | --- |
| CN1C(=O)c2ccccc2[S@](=O)c2ccc(C(=O)NCCc3cccs3)cc21 | 100 nM (active) |
